Laboratory results taken from PubChem BioAssay (NCI).
Where “and” joins values, the source holds several entries; their conditions need not be identical. Identical values can stand only once. About 83,000 compounds went through this panel and 20% of them were active in at least one assay; those are over-represented in the sample as a whole.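 Each cell line was grown in a 96-well plate and treated with one concentration of compound for 48 hours. Values below 10 were considered active.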 Unmarked numbers belong to inactive results. Calls of active or inactive are those of the source.

Tested on: UO-31 renal
Assay: NCI-60 one-dose screen, 48 h (100 = growth as untreated, 0 = no growth, -100 = all killed)
Conditions: 10 µM unless noted

SMILES	growth
Cn1cc(-c2cc3nc(-c4cn(C)c5ncccc45)cc(N)n3n2)c2cc(F)ccc21	52.6%
Cc1ccccc1NC(=O)c1cccc(NC(=O)CCl)c1	71.3%
FC(F)(F)c1cc2c(Cl)ncnc2n1CCN1CCCCC1	-96.3% (active)
Cn1cc(-c2cc(N)n3nc(-c4c[nH]c5ccc(Cl)cc45)cc3n2)c2cc(Br)cnc21	-39.3% (active)

Tested on: TK-10 renal
Assay: as above
Conditions: 10 µM unless noted

SMILES	growth
COc1ccc(-c2nc3ccccc3n2CC(=O)N=Nc2c(O)[nH]c3ccc(OC)cc23)cc1	43.8%
COc1cc(NC(=O)C(C)C)ccc1C(=O)NC(=S)Nc1ccc(S(N)(=O)=O)cc1	94.6%
COc1cc(C2CC(c3cc(OC)c(OC)c(OC)c3)=Nc3c(N)nc(N)nc3N2)ccc1Oc1nc(Nc2ccc(F)cc2)nc(N(C)C)n1 (configuration not stated)	99.8%
COc1ccc(C2=NN(C(=O)[C@H]3[C@@H](c4ccco4)c4sc(=O)[nH]c4S[C@@H]3C)C(c3ccc4ccccc4c3)C2)cc1 (some centres not stated)	50.4%
O=C(CSc1nc2c(c(=O)[nH]1)CCCC2)Nc1ccccc1C(=O)O	106%
O=C1c2cccc3c(N4CCN(c5ccccc5)CC4)ccc(c23)C(=O)N1c1cccc(-c2nn(-c3ccccc3)cc2-c2nc3ccccc3s2)c1	129%
N#CCc1nnc(NC(=O)c2ccc(-n3c(=O)[nH]c4ccccc4c3=O)cc2)s1	104%
CCOC(=O)/C(F)=C/C1CC1C(c1ccccc1)c1ccccc1 (configuration not stated)	101%
Cc1ccc(S(=O)(=O)N(CCn2ccnc2[N+](=O)[O-])CCn2ccnc2[N+](=O)[O-])cc1	98.4%
CC(C)(C)C(=O)c1c2c(c3ccc4c5ccccc5ccc4n13)C(=O)c1ccccc1C2=O	118%
O=C(N=Nc1c(O)[nH]c2ccc(Cl)cc12)c1ccc2nc(-c3ccc(Cl)cc3)[nH]c2c1	52.3%
COc1ccc(NC(=O)Cn2c(/C=C/c3cccc(OC)c3)nc3ccccc3c2=O)cc1	-42.9% (active)
Cc1cccc(/C=C/c2ccc(NC(=S)NCCCCN(C)C)cc2)c1	-89.8% (active)
Cc1ccc(C(=O)C[n+]2cccc3c4ccccc4ccc32)cc1	41.3%
c1ccc(CSc2nnc(-c3ccc4nc(-c5ccccc5)[nH]c4c3)o2)cc1	-2.54% (active)
O=C(Nc1ccc(-c2ccc3c(c2)NC(=O)/C3=C\c2ccc[nH]2)cc1)Nc1cccc(Cl)c1	-12.1% (active)
N#Cc1c(-c2ccc(F)cc2)nc(SCc2ccc(F)cc2)nc1N1CCNCC1	-25% (active)
Cc1cc(C2(c3cc(C)c(OCC(O)CNc4c(C)n(C)n(-c5ccccc5)c4=O)cc3C(C)C)OC(=O)c3ccccc32)c(C(C)C)cc1OCC(O)CNc1c(C)n(C)n(-c2ccccc2)c1=O (configuration not stated)	24.8%
O=CNc1cccc(-n2cnc3cc(-c4ccc(O)cc4)ccc32)c1	79.3%

SMILES	growth
COc1ccc(S(=O)(=O)Nc2ccc(-c3ccc4c(c3)NC(=O)/C4=C\c3ccc[nH]3)cc2)cc1OC	11.7%
CC(=O)Nc1cccc(-n2c(COc3ccc(Br)cc3)nc3ccccc32)c1	119% and 110%
CCCCNC(=S)Nc1ccc(OCc2nc3ccc(Cl)cc3[nH]2)cc1	36.6%
COc1ccc(OC)c(Cn2cc(C#N)c(N)c2C(=O)c2ccc(Br)cc2)c1	62.4%
NCCCCn1c(SCCc2c[nH]c3ccccc23)nnc1-c1ccc2ccccc2n1	-7.11% (active)
COc1cc(CNC(=O)C[C@H](C)CCC=C(C)C)ccc1OCc1cn(-c2ccccc2Cl)nn1	93.1%
NS(=O)(=O)c1ccc(N2N=C(c3ccc(NC(=O)Nc4ccccc4)cc3)CC2c2ccc(Br)cc2)cc1 (configuration not stated)	-61.3% (active)
COc1ccc(NC(=O)CSc2nnc(-c3ccc(-c4nc5ccc(Cl)cc5[nH]4)cc3)o2)cc1	112%
CC1=C(C(=O)OCc2ccccc2)C(c2ccc(N(C)C)cc2)n2c(nc3ccccc32)N1 (configuration not stated)	99.4%
NS(=O)(=O)c1ccc(Nc2nc(N/N=C/c3cc(Br)c(O)c(Br)c3)nc(Nc3ccccc3)n2)cc1	113%
COc1cccc(NC(=O)c2ccc(NC(=O)CCl)s2)c1	54.8%
Cc1oc(-c2ccccc2)nc1CN[C@@H]1C[C@@H]2C[C@H]([C@H]1C)C2(C)C	80.8%
C=CC(=O)Nc1ccc(C(=O)/C=C/c2ccc(N(C)C)cc2)c(O)c1	23.9%
COc1cc(/C=C/C(=O)c2cnn(-c3cc(=O)[nH]c4ccc(Cl)cc34)c2C)cc(OC)c1OC	0.154% (active)
COc1cc(C=O)ccc1Oc1nc(Nc2ccc(F)cc2)nc(N(C)C)n1	84.2% and 86.8%
Cn1cc(-c2cc3nc(-c4cn(C)c5ncccc45)cc(N)n3n2)c2cc(F)ccc21	74.6%
Cc1ccccc1NC(=O)c1cccc(NC(=O)CCl)c1	88.2%
FC(F)(F)c1cc2c(Cl)ncnc2n1CCN1CCCCC1	105%
Cn1cc(-c2cc(N)n3nc(-c4c[nH]c5ccc(Cl)cc45)cc3n2)c2cc(Br)cnc21	-53.1% (active)
